NPSR antag – blocks cAMP signaling of the human neuropeptide S receptor; Potency, µM (doses to about 38.3 µM), inactives show top-dose activity change, negative = inhibition, actives largely listed as inhibitors; Q6W5P4; CHO-NPSR cells, cAMP TR-FRET, antagonist mode; hit rate 1% among 220,000; note: nearly all actives have a fitted effect of over 50% in size
Target sequence (Q6W5P4 whole entry, looked up): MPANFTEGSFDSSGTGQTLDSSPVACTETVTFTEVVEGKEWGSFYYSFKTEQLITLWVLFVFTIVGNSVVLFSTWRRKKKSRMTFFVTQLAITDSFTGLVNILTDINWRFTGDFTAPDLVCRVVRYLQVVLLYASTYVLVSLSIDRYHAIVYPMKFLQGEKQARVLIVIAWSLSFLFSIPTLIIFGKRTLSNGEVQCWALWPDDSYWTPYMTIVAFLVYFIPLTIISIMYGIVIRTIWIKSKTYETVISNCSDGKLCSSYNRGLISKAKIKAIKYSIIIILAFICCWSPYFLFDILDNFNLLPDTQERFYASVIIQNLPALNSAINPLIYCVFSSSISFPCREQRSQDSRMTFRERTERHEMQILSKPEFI
ALDH1A1 block – inhibitors of human aldehyde dehydrogenase 1A1 | Purified ALDH1A1, NADH fluorescence, propionaldehyde substrate | hit rate 7.3% among 220,000 | P00352 | AID 1030 | Potency, µM (titrated, usually from 75.3 µM), for inactives: at the top dose activity, negative = inhibition, actives largely listed as inhibitors; active = well fitted inhibition curve with a large enough effect, not every such curve was filed as active; inconclusive = small, poorly fitted or top-dose-only effect, or another doubt; inactive = no such curve, though single readings can be large or run the other way;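 note: plate controls were no enzyme wells and a reference inhibitor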
Tau fluor cs – counter-screen for tau fibril formation inhibitors. tau K18 P301L Alexa594 fluorescence, heparin fibrillization. Potency, µM (doses to about 57.7 µM), for inactives: top-dose activity change, negative = decrease. hit rate 0.93% among 280,000. AID 1463; note: nearly all actives have a fitted effect of over 55% in size
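Human tau K18 P301L (15 uM unlabeled, 0.24 uM Alexa 594-labeled) in 100 mM sodium acetate pH 7 with 20 uM heparin, 6 hr at 37 C. ThT 30 uM added, 1 hr ambient; Alexa 594 FP and total fluorescence read at 555/632 nm.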
HPGD inh – blocks human HPGD enzyme activity | P15428 | purified HPGD, NADH fluorescence kinetic, PGE2 substrate | Potency, µM, for the others: at the top dose activity change, negative = inhibition, hits mostly inhibitors | hit rate 4.3% among 150,000 | AID 894; active = well fitted inhibition curve with a large enough effect, not every such curve was filed as active; inconclusive = small, poorly fitted or top-dose-only effect, or another doubt; inactive = no such curve, though single readings can be large or run the other way
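NADH formation kinetics: reaction with 30 uM PGE2 and 1 mM NAD+ (final), 20 nM enzyme, Tris-HCl pH 8 with Tween 20, after 15 min compound preincubation at room temperature. Fluorescence change, last versus first of five reads.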
Tau FP inhib – tau fibrillization inhibition (FP). Potency, µM (top dose mostly 57.7 µM), for inactives: top-dose activity, negative = inhibition, usual class: inhibitors. K18 P301L tau heparin fibrillization, Alexa594 FP, 6 h. hit rate 0.39% among 280,000. AID 1468. P10636; note: nearly all actives have a fitted effect of over 55% in size
Target sequence (P10636 561-689 P618L limits assumed): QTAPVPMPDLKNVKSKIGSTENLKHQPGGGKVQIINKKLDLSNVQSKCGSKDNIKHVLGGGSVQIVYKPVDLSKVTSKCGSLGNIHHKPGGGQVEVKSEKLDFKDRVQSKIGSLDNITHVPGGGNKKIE
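K18 P301L tau (15 uM unlabeled/0.24 uM Alexa 594-labeled, final) + compound + heparin 20 uM final; 100 mM NaOAc pH 7; 6 hr 37 C; ThT 30 uM final added, 1 hr RT; FP ex 555/em 632 nm.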
Tau fibril ThT – inhibitors of human tau fibril formation, thioflavin T binding; Potency, µM (doses to about 57.4 µM), without a hit: at the top dose activity, negative = inhibition, most hits filed as inhibitors; P10636; AID 1460; hit rate 2.1% among 270,000; recombinant tau K18 P301L, heparin-induced fibrillization, ThT fluorescence; note: nearly all actives have a fitted effect of over 55% in size
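ThT emission at 510 nm, taken 1 hr after adding 30 uM dye, quantifies aggregates formed when 20 uM heparin acts on human tau K18 P301L for 6 hr at 37 C.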
* hit, by the source's call; ? = inconclusive; . = no result given; [ ] = dose if it differs, or a comment. Sampled rows, rich in hits. Any-hit rate of the full collection: about 9.5%. Unless noted, calls come from the whole dose curve; as a rule, active = well fitted curve in the direction sought with a large enough effect; inconclusive = small, poorly fitted or top-dose-only effect, or another doubt; inactive = no such curve, though single readings can be large; an effect the other way counts as inactive or inconclusive. Unless noted, % is set by controls: 0 for no effect and ±100 for the full control effect; potency is the fitted concentration of half-maximal effect.

SMILES	NPSR antag	ALDH1A1 block	Tau fluor cs	HPGD inh	Tau FP inhib	Tau fibril ThT
O=C1NC(=S)S/C1=C\c1ccc(SCc2ccccc2)o1	-22%	?	?	18µM*	-6%	10µM*
Cc1ccc(SCc2nc(-c3ccc(C(=O)Nc4cc(C)ccc4C)cc3)oc2C)cc1	.	.	-20%	.	-12%	-18%
COc1ccc2nc(SCc3nc(N)nc(Nc4ccccc4)n3)[nH]c2c1	4%[46.1 µM]	7.9µM*	?	-19%	-6%	?
Cc1cccc(NC(=O)c2sc(NC(=O)c3ccco3)c(C#N)c2C)c1C	-8%[46.1 µM]	8%	-9%	-8%	7%	?
CCOC(=O)c1cnc2cc(C(F)(F)F)ccc2c1N1CCN(c2cccc(Cl)c2)CC1	.	.	-21%	.	-2%	-18%
Cc1cc(C(=O)CSc2nnc(C3COc4ccccc4O3)n2C)c(C)n1-c1ccc(F)cc1 (stereo not given)	-12%[46.1 µM]	?	-5%	28µM*	1%	?
O=C1[C@H]2[C@H]3[C@H](O)[C@H](O)C/C(=N/OC[C@@H](O)COCc4ccco4)[C@@H]3CC[C@@H]2C(=O)N1c1cccc(Oc2ccccc2)c1	.	-9%[13.5 µM]	-10%[11.6 µM]	.	-6%[11.6 µM]	-9%[11.5 µM]
O=C(Nc1ccccc1C(=O)NCc1ccco1)c1ccco1	-2%[46.1 µM]	?	-11%	-16%	-9%	-8%
Cc1cc(C=O)c(C)n1-c1ccc(Oc2ccc([N+](=O)[O-])cn2)cc1	-15%	10µM*	-11%	-11%	3%	?
Cc1cccc(N(CC(=O)NCc2ccc3c(c2)OCO3)C(=O)CCC(=O)Nc2ccccn2)c1C	6%[7.67 µM]	28µM*	6%	-15%	6%	0%
CCCc1cc(=O)c2c(O)cccc2o1	2%	-11%	-11%	.	-8%	-4%
CC(C)c1nc2ccc(C(=O)NCCCN3CCN(c4cccc(Cl)c4)CC3)cc2o1	.	.	-10%	.	4%	?
CCC(Oc1ccccc1)C(=O)NC1CCSC1=O (stereo not given)	15%	6.3µM*	8%[2.34 µM]	.	-6%	-7%
COc1cc(/C=C2\C(=O)NN(c3ccccc3)C2=O)cc([N+](=O)[O-])c1O	-50%	?	-30%	.	-6%	11µM*
CC(C)OCCCNC(=O)c1ccc(-n2c(-c3ccccc3)cc3c2CCCC3)cc1	.	.	?	.	14µM*	-9%
O=C(O/N=C1\CCCCC1c1ccc([N+](=O)[O-])cc1[N+](=O)[O-])c1c(F)cccc1F (stereo not given)	?	18µM*	?	-5%	6%	0%
Cc1ccc(NC(=O)NNc2cccc(Cl)n2)cc1	3%[46.1 µM]	?	-2%	-5%	-3%	-4%
N#Cc1ccccc1Sc1ccccc1C(=O)OCC(=O)NC12CC3CC(CC(C3)C1)C2	-45%	-5%	-20%	13µM*	-1%	-5%
COc1cc(OC)cc(C(=O)NC(=S)NNC(=O)c2cnccn2)c1	3%[46.1 µM]	40µM*	-7%	-26%	-3%	?
CCCCCCC(=O)Nc1nc(C)c(-c2csc(Nc3ccc(Cl)cc3)n2)s1	?	?	6.3µM*[quencher]	-17%	0%	5µM*
COn1c(SC2CCCCC2)nc2ccccc2c1=O	-29%[46.1 µM]	32µM*	-13%	32µM*	-7%	?
CCOC(=O)c1c(C)oc2c1c(C(c1ccncc1)N1CCOCC1)c(O)c1ccccc12 (stereo not given)	-16%[46.1 µM]	13µM*	?	-27%	2%	14µM*
O=C(NCc1ccccc1)c1cccc(Nc2nc3ccccc3n3nnnc23)c1	.	.	-15%	.	-11%	9%
CC(Oc1ccc2c(-c3ccccc3)cc(=O)oc2c1)C(=O)O (stereo not given)	4%[46.1 µM]	28µM*	3%	?	4%	-4%
CCn1c(C)nc2cc(C(=O)NNC(=S)Nc3ccc(Cl)cc3Cl)ccc21	-14%[46.1 µM]	3.5µM*	-2%	?	7%	0%
CCCCOc1[nH]c2nc(-c3ccco3)n(Cc3ccco3)c(=N)c2c1C#N	-23%[46.1 µM]	?	?	-22%	-11%	22µM*
C=CC[C@@H]1C=C[C@@H](O/N=C2/[C@H]3O[C@@H]3[C@@H](O)[C@H]3[C@H]2CCn2c(=O)n(-c4ccccc4)c(=O)n23)[C@@H](CO)O1	.	8%[13.5 µM]	-6%[11.6 µM]	.	-3%[11.6 µM]	-5%[11.5 µM]

Screens from PubChem BioAssay.
